Test results: PubChem BioAssay (Tox21)
Records with an inconclusive call do not appear. Calls of active or inactive are those of the source. Unless noted, calls follow the shape of the dose curve; as a rule, active = well fitted curve in the direction sought with a large enough effect in the repeat runs; inconclusive = weak or mixed curves; inactive = no such curve, though single readings can be large; an effect the other way counts as inactive or inconclusive.

Key:
[1] = A CellTox Green Cytotoxicity Assay to monitor cytotoxicity in HepG2 cells - 0 hour (AID 1224882); also: nearly all actives have a fitted effect of over 35% in size
Outline: (§1)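 Measurements at 0, 8, 16, 24, 32 and 40 h of treatment captured CellTox Green fluorescence in HepG2 cells that had been co-plated with reagent and preincubated 5 h at 37 C/5% CO2.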

[2] = A CellTox Green Cytotoxicity Assay to monitor cytotoxicity in HepG2 cells - 32 hour (AID 1224883); also: nearly all actives have a fitted effect of over 50% in size; also: potency is read from the fitted curve at half-maximal effect
Outline: as §1

[3] = A CellTox Green Cytotoxicity Assay to monitor cytotoxicity in HEK293 cells - 8 hour (AID 1224884); also: nearly all actives have a fitted effect of over 35% in size; also: potency is read from the fitted curve at half-maximal effect
Outline: (§2)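 Tox21 screen in HEK293: membrane-impermeant cyanine dye fluoresces on binding dead-cell DNA; compound pinned 5 h post-seeding, plates held at 37 C, signal read repeatedly through 40 h.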

[4] = qHTS RealTime-Glo MT Cell Viability Assay in HepG2 cells - 16 hour (AID 1224885); also: nearly all actives have a fitted effect of over 50% in size
Outline: (§3)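 HepG2 cells were seeded at 600 cells/well together with NanoLuc luciferase and a cell-permeant prosubstrate, preincubated 5 h at 37 C/5% CO2, then pin-dosed with compounds in DMSO. Nonlytic luminescence from viable cells was read at each time point.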

[5] = qHTS RealTime-Glo MT Cell Viability Assay in HEK293 cells - 24 hour (AID 1224886); also: nearly all actives have a fitted effect of over 50% in size; also: potency is read from the fitted curve at half-maximal effect
Outline: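 HEK293 cells were seeded at 600 cells/well together with NanoLuc luciferase and cell-permeant prosubstrate, preincubated 5 h at 37 C/5% CO2, then given compound in DMSO by pintool. Luminescence from viable-cell prosubstrate reduction was read repeatedly over 40 h.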

[6] = qHTS RealTime-Glo MT Cell Viability Assay in HEK293 cells - 8 hour (AID 1224887); also: top concentration of the series differs between compounds; nearly all actives have a fitted effect of over 50% in size
Outline: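 HEK293 + NanoLuc + prosubstrate, 600 cells/well; 5 h, 37 C/5% CO2; compound 23 nL in DMSO by pintool; 37 C; luminescence read at 0, 8, 16, 24, 32 and 40 h time points.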

[7] = qHTS RealTime-Glo MT Cell Viability Assay in HepG2 cells - 0 hour (AID 1224889); also: nearly all actives have a fitted effect of over 50% in size; also: potency is read from the fitted curve at half-maximal effect
Outline: as §3

[8] = qHTS assay to identify small molecule antagonists of the androgen receptor (AR) signaling pathway using the MDA cell line in the presence of 0.5 nM R1881 - cell viability counter screen (AID 1259242); also: nearly all actives have a fitted effect of over 45% in size
Outline: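 Concentration-response screen of compounds for toxicity in MDA-kb2 reporter cells: 16 hr at 37C with 0.5 nM R1881, endpoint live-cell protease fluorescence measured in the reporter wells.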

[9] = qHTS assay to identify small molecule HDAC inhibitors (AID 1259364); also: potency is read from the fitted curve at half-maximal effect;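 also: wild-type HCT-116 cells with endogenous class I/II HDAC activity; nearly all actives have a fitted effect of over 45% in size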
Outline: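 Screening used wild-type human colon HCT-116 cells incubated overnight, dosed with compounds for 2 hours, and assayed with a homogeneous luminogenic HDAC I/II reagent for 30 minutes at room temperature.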

[10] = qHTS assay to identify small molecule HDAC inhibitors - cell viability counter screen (AID 1259365)
Outline: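 To flag cytotoxic hits, 1,500 wild-type HCT-116 cells per well, plated the day before, receive test compounds for 2hr at 37 C before CellTiter-Glo reagent and a luminescence read.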

[11] = qHTS assay to identify small molecule agonists of the sonic hedgehog signaling (Shh) pathway - cell viability counter screen (AID 1259366); also: nearly all actives have a fitted effect of over 50% in size; also: potency is read from the fitted curve at half-maximal effect
Outline: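 Fluorescence from CellTiter-Fluor reports live cells in this counter screen. NIH/3T3-derived Gli1-Luc reporter cells receive test compounds for 24hr at 37C; reagent goes in at 23hr.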

[12] = qHTS assay to identify small molecule antagonists of the sonic hedgehog signaling (Shh) pathway - cell viability counter screen (AID 1259367); also: nearly all actives have a fitted effect of over 55% in size; also: potency is read from the fitted curve at half-maximal effect
Outline: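 Conditioned medium drove Shh signaling in 3T3 Gli1-Luc cells exposed to compounds at 37C and 5% CO2. Viability was determined from CellTiter-Fluor fluorescence, with reagent incubated 1 hr after 23 hr of treatment.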

[13] = qHTS assay to identify small molecule agonists of the sonic hedgehog signaling (Shh) pathway (AID 1259368; calls by dose curve;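 also: NIH/3T3-derived 3T3Gli1-Luc cells carrying a stable Gli1-driven firefly luciferase reporter; series mostly up to about 92 µM; nearly all actives have a fitted effect of over 15% in size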)
Outline: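 Hedgehog pathway agonism scored by increased firefly luciferase luminescence in 3T3Gli1-Luc cells treated 24 hr at 37 C; detection used a 30 min room-temperature reagent incubation.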

[14] = A CellTox Green Cytotoxicity Assay to monitor cytotoxicity in HepG2 cells - 8 hour (AID 1224890); also: nearly all actives have a fitted effect of over 45% in size
Outline: as §1

[15] = qHTS assay to identify small molecule antagonists of the estrogen receptor alpha (ER-alpha) signaling pathway using the BG1 cell line in the presence of 0.1 nM 17-beta-estradiol - cell viability counter screen (AID 1259241); also: nearly all actives have a fitted effect of over 40% in size
Outline: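 CellTiter-Fluor read (30 min, 37C) on ER-alpha/ERE-luc VM7Luc4E2 cells; 22 hr compound treatment; agonist 0.1 nM E2 final; same-well multiplex.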

[16] = molecular target: Androgen receptor (Homo sapiens) (UniProt P10275); assay: qHTS assay to identify small molecule antagonists of the androgen receptor (AR) signaling pathway using the MDA cell line in the presence of 0.5 nM R1881 (AID 1259243); also: nearly all actives have a fitted effect of over 50% in size; also: potency is read from the fitted curve at half-maximal effect
Chain of Androgen receptor (Homo sapiens) (P10275 whole entry, looked up): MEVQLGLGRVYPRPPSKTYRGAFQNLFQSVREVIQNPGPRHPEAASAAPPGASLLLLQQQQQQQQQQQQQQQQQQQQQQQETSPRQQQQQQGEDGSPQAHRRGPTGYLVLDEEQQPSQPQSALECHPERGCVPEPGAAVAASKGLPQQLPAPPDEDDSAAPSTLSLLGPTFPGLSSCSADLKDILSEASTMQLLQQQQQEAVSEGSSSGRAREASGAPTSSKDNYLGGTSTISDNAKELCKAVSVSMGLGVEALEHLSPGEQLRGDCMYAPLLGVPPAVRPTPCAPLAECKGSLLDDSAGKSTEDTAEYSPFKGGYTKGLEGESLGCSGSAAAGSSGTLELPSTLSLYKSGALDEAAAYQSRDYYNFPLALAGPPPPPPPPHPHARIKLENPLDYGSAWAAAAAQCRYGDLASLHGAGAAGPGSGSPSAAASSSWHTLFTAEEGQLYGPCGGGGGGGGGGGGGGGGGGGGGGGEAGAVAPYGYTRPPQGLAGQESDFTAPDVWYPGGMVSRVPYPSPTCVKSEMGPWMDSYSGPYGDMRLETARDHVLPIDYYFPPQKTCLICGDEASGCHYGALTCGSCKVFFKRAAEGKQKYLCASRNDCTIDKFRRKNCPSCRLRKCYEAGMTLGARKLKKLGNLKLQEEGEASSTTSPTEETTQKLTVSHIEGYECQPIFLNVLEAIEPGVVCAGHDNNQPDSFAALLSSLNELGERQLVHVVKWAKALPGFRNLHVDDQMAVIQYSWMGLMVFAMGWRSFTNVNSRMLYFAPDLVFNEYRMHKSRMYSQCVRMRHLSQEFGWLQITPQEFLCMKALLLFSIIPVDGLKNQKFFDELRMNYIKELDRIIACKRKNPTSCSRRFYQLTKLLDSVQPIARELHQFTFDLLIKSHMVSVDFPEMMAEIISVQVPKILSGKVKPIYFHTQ
Outline: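 With R1881 held at 0.5 nM (final), compound effects on MMTV-luciferase expression in MDA-kb2 cells were scored by luminescence after a 16 hr, 37C incubation.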

[17] = A CellTox Green Cytotoxicity Assay to monitor cytotoxicity in HEK293 cells - 32 hour (AID 1224881); also: nearly all actives have a fitted effect of over 40% in size; also: potency is read from the fitted curve at half-maximal effect
Outline: as §2

[18] = A CellTox Green Cytotoxicity Assay to monitor cytotoxicity in HEK293 cells - 16 hour (AID 1224888); also: nearly all actives have a fitted effect of over 35% in size; also: potency is read from the fitted curve at half-maximal effect
Outline: as §2

[19] = molecular target: Estrogen receptor (Homo sapiens) (UniProt P03372); assay: qHTS assay to identify small molecule antagonists of the estrogen receptor alpha (ER-alpha) signaling pathway using the BG1 cell line in the presence of 0.1 nM 17-beta-estradiol (AID 1259244); also: nearly all actives have a fitted effect of over 50% in size; also: potency is read from the fitted curve at half-maximal effect
Chain of Estrogen receptor (Homo sapiens) (P03372 whole entry, looked up): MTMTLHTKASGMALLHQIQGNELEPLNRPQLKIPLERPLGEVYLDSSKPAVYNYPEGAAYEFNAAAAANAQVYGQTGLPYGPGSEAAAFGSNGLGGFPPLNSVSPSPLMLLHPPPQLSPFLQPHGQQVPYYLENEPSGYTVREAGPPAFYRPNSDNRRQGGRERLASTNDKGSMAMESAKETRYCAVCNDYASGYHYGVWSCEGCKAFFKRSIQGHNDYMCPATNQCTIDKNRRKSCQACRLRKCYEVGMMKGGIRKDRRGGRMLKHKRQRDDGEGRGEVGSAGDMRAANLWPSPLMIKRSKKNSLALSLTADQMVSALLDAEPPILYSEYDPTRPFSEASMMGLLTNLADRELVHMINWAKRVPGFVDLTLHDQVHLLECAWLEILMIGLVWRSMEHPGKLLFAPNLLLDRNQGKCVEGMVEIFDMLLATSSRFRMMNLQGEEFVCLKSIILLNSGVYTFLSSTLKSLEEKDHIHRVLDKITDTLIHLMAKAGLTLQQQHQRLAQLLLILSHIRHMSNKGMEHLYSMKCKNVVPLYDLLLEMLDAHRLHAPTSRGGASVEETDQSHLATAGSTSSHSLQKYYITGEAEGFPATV
Outline: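 Compounds were tested against 0.1 nM (final) 17beta-estradiol in VM7Luc4E2 cells, which express full-length ER-alpha and an ERE-luciferase reporter; luminescence was recorded following 22 h exposure.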

[20] = qHTS assay to identify small molecule phospholipidosis (PLD) inducers (AID 1259344; active = well fitted curve in the direction sought with a large enough effect; an effect the other way counts as inactive or inconclusive)
Outline: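 After 4 h attachment on collagen I, HepG2 cells were dosed with compound alongside LipidTOX Red, kept 24 h at 37 C, fixed, and imaged for lamellar phospholipid pits.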
% is scaled to controls: 0 for no effect and ±100 for the full control effect.

Nc1ccc([N+](=O)[O-])c(C(F)(F)F)c1
inactive: Potency [1] | Potency [2] | Potency [3] | Potency [4] | Potency [5] | Potency [6] | Potency [7] | Potency [8] | Potency [9] | Potency [10] | Potency [11] | Potency [12] | outcome [13]

O=C(O)C1(C(=O)Nc2ccc(Cl)cc2Cl)CC1
active: Potency [9] 13.7 µM
inactive: Potency [1] | Potency [2] | Potency [3] | Potency [4] | Potency [5] | Potency [6] | Potency [7] | Potency [14] | Potency [15] | Potency [8] | Potency [16] | Potency [10] | Potency [11] | Potency [12] | outcome [13]

CC(C)(CO)[N+](=O)[O-]
inactive: Potency [17] | Potency [3] | Potency [4] | Potency [5] | Potency [6] | Potency [18] | Potency [15] | Potency [8] | Potency [9] | Potency [10] | Potency [11] | Potency [12] | outcome [13]

COc1cc(C(=O)OCCCN2CCCN(CCCOC(=O)c3cc(OC)c(OC)c(OC)c3)CC2)cc(OC)c1OC
inactive: Potency [1] | Potency [3] | Potency [4] | Potency [18] | Potency [7] | Potency [14] | Potency [8] | Potency [20] | Potency [9] | Potency [10] | outcome [13]
active: Potency [2] 21.3 µM | Potency [5] 8.49 µM | Potency [19] 13.3 µM | Potency [11] 6.68 µM | Potency [12] 10.6 µM

Cc1cccc(C)c1OCC(=O)N[C@@H](Cc1ccccc1)[C@@H](O)C[C@H](Cc1ccccc1)NC(=O)[C@H](C(C)C)N1CCCNC1=O
active: Potency [5] 23.9 µM | Potency [16] 23.7 µM | Potency [11] 15 µM | Potency [12] 23.7 µM
inactive: Potency [1] | Potency [2] | Potency [3] | Potency [4] | Potency [18] | Potency [7] | Potency [14] | Potency [8] | Potency [20] | Potency [9] | Potency [10] | outcome [13]

NCc1ccccc1Sc1ccccc1CO
inactive: Potency [1] | Potency [2] | Potency [3] | Potency [4] | Potency [5] | Potency [6] | Potency [18] | Potency [7] | Potency [14] | Potency [8] | Potency [16] | Potency [19] | Potency [20] | Potency [9] | Potency [10] | Potency [11] | Potency [12] | outcome [13]

CC(=O)[O][Al][O]C(C)=O
inactive: Potency [1] | Potency [2] | Potency [3] | Potency [4] | Potency [5] | Potency [18] | Potency [7] | Potency [15] | Potency [8] | Potency [20] | Potency [9] | Potency [10] | Potency [11] | Potency [12] | outcome [13]

CNCCCN1c2ccccc2CCc2ccccc21
inactive: Potency [1] | Potency [3] | Potency [4] | Potency [6] | Potency [7] | Potency [14] | Potency [19] | Potency [9] | Potency [10] | outcome [13]
active: Potency [2] 26.8 µM

CCOC(=O)C(F)(F)F
inactive: Potency [1] | Potency [2] | Potency [3] | Potency [4] | Potency [5] | Potency [6] | Potency [18] | Potency [7] | Potency [14] | Potency [8] | Potency [9] | Potency [10] | Potency [11] | Potency [12] | outcome [13]

CN1CCC(N(Cc2cccs2)c2ccccc2)CC1
inactive: Potency [4] | Potency [5] | Potency [6] | Potency [7] | Potency [15] | Potency [8] | Potency [19] | PLD induction [20] -4.03% [at 7.66 µM] | Potency [9] | Potency [10] | Potency [11] | outcome [13]
active: Potency [17] 21.3 µM | Potency [3] 19 µM | Potency [18] 19 µM

COc1ccc2cccc(CCNC(C)=O)c2c1
inactive: Potency [17] | Potency [3] | Potency [4] | Potency [5] | Potency [6] | Potency [18] | Potency [7] | Potency [15] | Potency [8] | Potency [16] | Potency [19] | Potency [9] | Potency [10] | Potency [11] | Potency [12] | outcome [13]

O=CC1CC=CCC1 (centres undefined)
inactive: Potency [1] | Potency [2] | Potency [3] | Potency [4] | Potency [6] | Potency [18] | Potency [7] | Potency [14] | Potency [15] | Potency [8] | Potency [16] | Potency [9] | Potency [10] | Potency [11] | Potency [12] | outcome [13]

CC1=CC[C@H](C(C)C)C=C1
inactive: Potency [17] | Potency [2] | Potency [6] | Potency [18] | Potency [7] | Potency [14] | Potency [8] | Potency [19] | Potency [9] | Potency [10] | Potency [11] | Potency [12] | outcome [13]

COc1cc2nc(N3CCN(C(=O)C4COc5ccccc5O4)CC3)nc(N)c2cc1OC (centres undefined)
active: Potency [2] 23.9 µM | Potency [5] 21.3 µM | Potency [7] 10.7 µM
inactive: Potency [1] | Potency [3] | Potency [4] | Potency [18] | Potency [14] | Potency [15] | Potency [8] | Potency [20] | Potency [9] | Potency [10] | Potency [11] | Potency [12] | outcome [13]
